Columns and labels:
Assay in all cases: PBM binding z-score (relative to random genomic background probes); higher = stronger binding; sequences stand for … in GC…GCGATTGACAGCGTAGAATGAAGG
[1] = system: FXR:RXRa (NR concentration 270 nM, RXRa partner concentration 90 nM)
Method in brief: (§1)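 The probes on custom Agilent 4×180K protein-binding microarrays were double-stranded, with 34-nt variable regions bearing direct-repeat seeds, single-nucleotide variants, half-site ablations and random human genomic background sequences. Incubation lasted 1 h with ligand-free nuclear receptor dimers in PBS pH 7.4, 2% milk, 0.02% Triton X-100, 1 mM DTT, 0.2 mg/mL BSA and 0.4 mg/ml salmon testes DNA. Antibodies against each partner (one per run) detected bound dimers, and fluorescence scans were regression-normalized. Binding z-scores take the random background probes as reference.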

[2] = system: LXRa:RXRa (NR concentration 270 nM, RXRa partner concentration 90 nM)
Method in brief: as §1

[3] = system: LXRa homodimer (NR concentration 270 nM)
Method in brief: as §1

[4] = system: LXRb:RXRa (NR concentration 270 nM, RXRa partner concentration 90 nM)
Method in brief: as §1

[5] = system: LXRb homodimer (NR concentration 270 nM)
Method in brief: as §1

[6] = system: PPARa:RXRa (NR concentration 270 nM, RXRa partner concentration 90 nM)
Method in brief: as §1

[7] = system: PPARg:RXRa (NR concentration 180 nM, RXRa partner concentration 90 nM)
Method in brief: as §1

[8] = system: PPARg:RXRa 270nM:90nM, anti-RXR (NR concentration 270 nM, RXRa partner concentration 90 nM)
Method in brief: as §1

[9] = system: PPARg:RXRa 30nM:10nM, anti-RXR (NR concentration 30 nM, RXRa partner concentration 10 nM)
Method in brief: as §1

[10] = system: PPARg:RXRa 90nM:30nM, anti-RXR (NR concentration 90 nM, RXRa partner concentration 30 nM)
Method in brief: as §1

[11] = system: PPARg:RXRa DBDmut IVT, anti-RXR (DBD mutation: RXRa K156A/R161A, NR concentration 270 nM, RXRa partner concentration 90 nM)
Method in brief: as §1

[12] = system: PPARg:RXRa IVT, anti-PPARg (NR concentration 270 nM, RXRa partner concentration 90 nM)
Method in brief: as §1

[13] = system: PPARg DBDmut:RXRa IVT, anti-PPARg (DBD mutation: PPARg1 K132A/R137A, NR concentration 270 nM, RXRa partner concentration 90 nM)
Method in brief: as §1

[14] = system: PPARg DBDmut IVT, anti-PPARg (DBD mutation: PPARg1 K132A/R137A, NR concentration 270 nM)
Method in brief: as §1

[15] = system: PPARg homodimer (NR concentration 180 nM)
Method in brief: as §1

[16] = system: PXR:RXRa (NR concentration 270 nM, RXRa partner concentration 90 nM)
Method in brief: as §1

[17] = system: PXR homodimer (NR concentration 270 nM)
Method in brief: as §1

[18] = system: RARa:RXR (NR concentration 270 nM, RXRa partner concentration 90 nM)
Method in brief: as §1

[19] = system: RARa homodimer (NR concentration 270 nM)
Method in brief: as §1

[20] = system: RARb:RXRa (NR concentration 270 nM, RXRa partner concentration 90 nM)
Method in brief: as §1

Row | Sequence | PBM binding z-score [1] | PBM binding z-score [2] | PBM binding z-score [3] | PBM binding z-score [4] | PBM binding z-score [5] | PBM binding z-score [6] | PBM binding z-score [7] | PBM binding z-score [8] | PBM binding z-score [9] | PBM binding z-score [10] | PBM binding z-score [11] | PBM binding z-score [12] | PBM binding z-score [13] | PBM binding z-score [14] | PBM binding z-score [15] | PBM binding z-score [16] | PBM binding z-score [17] | PBM binding z-score [18] | PBM binding z-score [19] | PBM binding z-score [20]
1 | CAAACTAGGTGACAGAGGTCAAAGTCCGTGCGTA | 4.84 | 5.47 | 4.88 | 5 | 1.14 | 5.75 | 7.83 | 6.75 | 4.75 | 6.85 | 8 | 8.03 | 1.36 | 0.411 | 2.02 | 5.61 | 2.31 | 5.38 | 1.29 | 4.12
2 | TCTTCTAGATCAGCAGGTTAAGAAAGCTGGCCAA | 0.108 | 0.0628 | -0.37 | 0.225 | 0.0387 | 0.759 | -0.499 | 1.53 | 2.84 | 2.08 | 1.75 | 0.956 | -0.541 | -0.141 | -0.0964 | 0.0261 | -0.795 | 0.252 | -0.167 | 0.235
3 | TCTGCTAGGTTAGTTGGTCAGCTAACGAGCTGCC | -0.522 | -0.402 | -0.882 | -0.708 | -0.0822 | 0.052 | -0.648 | 0.707 | 0.944 | 0.973 | 1.37 | 1.5 | -0.266 | -0.918 | -1.12 | -0.398 | -1.1 | -0.512 | -1.39 | 0.525
4 | CTCGAGAGGTCGTGCTCAGGTGAGTATACCAAAC | 3.66 | 2.94 | -0.247 | 3.32 | -0.109 | 4.28 | 1.58 | 2.21 | 0.228 | 1.11 | 0.51 | 1.53 | -0.297 | -0.226 | 0.544 | 3.09 | 0.214 | 3.6 | -0.876 | 2.79
5 | CCTACTGGGCCATAAGGTCATTGATATCAACGTT | 3.03 | 3.09 | 1.89 | 3.17 | 0.0476 | 4.14 | 4.49 | 4.98 | 3.38 | 4.64 | 4.4 | 5.28 | 0.506 | 0.0496 | 2.03 | 3.98 | 1.97 | 4.25 | 1.27 | 3.43
6 | TCGATTAGTTGAAGGGCAACCGACGAGTCCGTTT | 0.259 | 0.194 | -0.152 | 0.106 | -0.503 | 0.295 | -0.114 | 1.19 | 2.74 | 1.85 | 1.72 | 0.195 | 0.000817 | 0.136 | -0.0561 | 0.157 | 0.0884 | 0.128 | 0.353 | 1.2
7 | ACTTACGGGTCAACGAGGTTACAGCACGCGTATA | 7.13 | 5.03 | 0.828 | 4.72 | 0.537 | 6 | 5.8 | 5.86 | 2.49 | 4.5 | 3.63 | 4.61 | 3.52 | 1.44 | 2.75 | 5.25 | 2.74 | 5.23 | 1.58 | 4.44
8 | ATCTCTAGGTAAGACTCAGTTCAGTGGAGAACGC | 0.367 | 0.505 | 0.914 | 0.328 | 0.692 | 0.228 | 0.00731 | 0.28 | 0.129 | 0.315 | 1.76 | 1.05 | 0.655 | 0.595 | 1.2 | 1.32 | 1.24 | 0.355 | 0.601 | 0.727

— the supplement of paper PMC6555819
